# T cruzi growth-1: T. cruzi intracellular proliferation inhibitors, primary screen, cell-based, beta-gal Tulahuen parasites, NIH3T3 host, luminescence; T. cruzi beta-gal in NIH3T3, GalScreen luminescence, 90 h; inhibition, % at 8.34 µM; 77,000 tested, 5.9% active; AID 624255, 2012;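 active means mean inhibition above about 93%, with at least 55% of replicates each passing it, limit read from the data, passing the limit was not always enough; inconclusive means only one of those two conditions holds; inactive means neither condition holds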
# Pf Dd2 inh: P. falciparum Dd2 growth inhibitors, primary screen, SYBR Green fluorescence, single dose replicates | 72 h; hits give low values | activity change, % at 10 µM | 94,000 tested, 2.3% active; in the data active means activity change below about -80%; inconclusive means no clear call, values can overlap the other calls
# C diff HTS: C. difficile growth inhibitors, primary screen, HTS; growth activity, negative = inhibition, % at 16 µg/mL (by protocol); Clostridium difficile clinical isolate growth, OD600, 24 h; hits give low values; 86,000 tested, 0.25% active;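 active means mean growth activity at or below -80% and every replicate also at or below -80%; inconclusive means mean at or below -80% but some replicate above -80%; inactive means mean growth activity above -80%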;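 further: 0% = DMSO wells and -100% = levofloxacin 16 µg/mL wells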
# T cruzi growth-2: T. cruzi intracellular proliferation inhibitors, confirmation, cell-based, NIH3T3 host, beta-gal parasite, luminescence, cherry-pick; shares compounds with T cruzi growth-1; T. cruzi beta-gal in NIH3T3, GalScreen luminescence, 90 h; inhibition, % at 8.35 µM; 5,600 tested, 72% active;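 active means mean replicate inhibition above about 95% and at least 55% of replicates individually reaching it, limit read from the data; inconclusive means only one of the two criteria is met; inactive means neither criterion is met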
# T cruzi growth-3: inhibitors of intracellular T. cruzi replication, confirmation, NIH3T3 host cells, beta-gal parasites, cherry-pick, set 2. AID 651740, 2012. inhibition, % at 2.09 µM. T. cruzi beta-gal in NIH3T3, GalScreen luminescence, 90 h. shares compounds with T cruzi growth-1. 5,600 tested, 21% active;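 active means mean inhibition above about 95%, with at least 55% of replicates also reaching it, limit read from the data; inconclusive means meets just one of the two conditions; inactive means meets neither condition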;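 further: plate controls were neutral control median for no effect and positive control median for full effect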
# 3T3 cytotox: cytotoxicity in mouse NIH/3T3 fibroblasts, confirmation, cytotoxicity control for T. cruzi proliferation inhibitor project, cell-based, cherry-pick, single point; shares compounds with T cruzi growth-1; NIH/3T3 viability, CellTiter-Glo ATP luminescence, 90 h; cytotoxicity (signal decrease), % at 8.35 µM; 5,600 tested, 14% active; AID 651742, 2012;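 active means mean signal decrease across replicates above about 35% based on untreated-well scatter, with enough replicates individually passing, limit read from the data; inconclusive means no rule stated though some were filed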;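 further: 0% = median of neutral control wells and 100% = median of positive control wells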
# 3T3 cytotox 2: NIH/3T3 fibroblast cytotoxicity, confirmation, cytotoxicity control, cell-based, cherry-pick, single point, set 2; NIH/3T3 viability, CellTiter-Glo ATP luminescence, 90 h; 5,600 tested, 56% active; inhibition, % at 24.9 µM; shares compounds with T cruzi growth-1;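 active means mean loss of cell viability signal at or above a set limit, and enough replicates individually reaching it; inconclusive means meets only the mean limit or only the replicate share; inactive means meets neither condition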;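 further: 0% = median of neutral control wells and 100% = median of positive control wells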
# The depositor's hits bear a star; ? = inconclusive; nt = not tested or not shown. Rows were chosen to be rich in hits. Some 6.7% of all compounds tested hit in one or more screens of this group.
SMILES,T cruzi growth-1,Pf Dd2 inh,C diff HTS,T cruzi growth-2,T cruzi growth-3,3T3 cytotox,3T3 cytotox 2
N#Cc1cccc(-c2ccc3c(c2)[C@@H]2[C@@H](CCN2C(=O)C2CCCCC2)[C@H](CO)N3)c1,83,-15,10,nt,nt,nt,nt
COc1cccc(S(=O)(=O)N(C)C[C@H]2OCc3ccccc3-c3ccccc3C(=O)N([C@H](C)CO)C[C@@H]2C)c1,?,-32,1,82,7,-16,16
C[C@@H]1CN([C@@H](C)CO)C(=O)Cc2cc(NC(=O)Nc3ccc(C(F)(F)F)cc3)ccc2O[C@H]1CN(C)C,nt,6,2,nt,nt,nt,nt
C/C=C/c1ccc([C@@H]2[C@H](CO)N3CCCCN(S(=O)(=O)c4cccc(C)c4)C[C@@H]23)cc1,76,-74,-1,nt,nt,nt,nt
CCCNC(=O)N1C[C@H](C)[C@@H](OC)CN(C)C(=O)c2ccc(NC(C)=O)cc2OC[C@@H]1C,nt,6,-6,nt,nt,nt,nt
CCC(=O)N1CC(=O)N2[C@@H](CO)[C@@H](c3ccc(C#CC4CCCCC4)cc3)[C@@H]2C1,nt,-23,47,nt,nt,nt,nt
Cc1ccc(S(=O)(=O)N(C)C[C@@H]2Oc3ccc(NS(=O)(=O)c4ccccc4)cc3C(=O)N([C@H](C)CO)C[C@@H]2C)cc1,87,-23,9,nt,nt,nt,nt
CCC(=O)Nc1ccc2c(c1)OC[C@H](C)N(CC1CCCCC1)C[C@H](C)[C@@H](OC)CN(C)C2=O,-3,-2,2,nt,nt,nt,nt
O=C(Nc1ccc(F)cc1)N[C@H]1CC[C@H](CCNS(=O)(=O)c2ccccc2F)O[C@@H]1CO,nt,nt,1,nt,nt,nt,nt
CCCNC(=O)N[C@@H]1C=C[C@H](CC(=O)NCCc2ccccc2)O[C@@H]1CO,-63,11,nt,nt,nt,nt,nt
O=C(C[C@@H]1CC[C@H](NC(=O)C2CCOCC2)[C@@H](CO)O1)NCc1ccncc1,nt,32,-1,nt,nt,nt,nt
CN1c2ccc(-c3ccc(F)cc3)cc2[C@H]2[C@H](CCN2C(=O)Cc2ccccn2)[C@H]1CO,5,-29,-13,nt,nt,nt,nt
CN(C)C(=O)c1cccc(-c2ccc3c(c2)[C@@H]2[C@@H](CCN2C(=O)C2CCOCC2)[C@H](CO)N3)c1,?,3,2,99*,26,-14,-9
Cc1ccc(S(=O)(=O)Nc2ccc3c(c2)C(=O)N([C@@H](C)CO)C[C@@H](C)[C@@H](CN(C)S(=O)(=O)c2ccccc2)OCCCC[C@@H](C)O3)cc1,108*,-50,-5,110*,79,-6,7
C[C@H]1CCCCO[C@@H](CN(C)C(=O)Nc2ccc(C(F)(F)F)cc2)[C@@H](C)CN([C@@H](C)CO)C(=O)c2cc(N(C)C)ccc2O1,?,34,2,103*,50,-8,20
C[C@H]1CN([C@@H](C)CO)C(=O)c2c(c3ccccc3n2C)-c2ccccc2CO[C@H]1CN(C)Cc1cccnc1,?,13,-3,88,27,37*,63*
O=C(C[C@H]1CC[C@@H]2[C@H](COC[C@H](O)CN2CC2CCCCC2)O1)NCc1ccc(Cl)cc1,84,-7,nt,nt,nt,nt,nt
C[C@@H]1CCCCO[C@H](CN(C)C(=O)Nc2ccc3c(c2)OCO3)[C@@H](C)CN([C@H](C)CO)C(=O)c2cc(NC(=O)C3CCCCC3)ccc2O1,53,-33,-2,nt,nt,nt,nt
Cc1ccccc1S(=O)(=O)N1CC[C@@H]2[C@H]1c1cc(-c3cccc(F)c3)ccc1N[C@@H]2CO,107*,22,1,100*,48,28,106*
O=C(C[C@H]1C=C[C@@H](NC(=O)C2CCC2)[C@H](CO)O1)NCc1ccncc1,-28,4,1,nt,nt,nt,nt
C/C=C/c1ccc2c(c1)O[C@@H](CN(C)C(=O)Nc1ccc(F)cc1)[C@H](C)CN([C@@H](C)CO)S2(=O)=O,-14,1,3,nt,nt,nt,nt
C[C@@H]1CN([C@H](C)CO)C(=O)CCCn2cc(nn2)CO[C@@H]1CN(C)C(=O)c1ccc(N2CCN(C)CC2)cc1,120*,2,1,-38,-60,-12,-15
C[C@@H]1CN([C@@H](C)CO)C(=O)Cc2cc(NC(=O)CCN3CCOCC3)ccc2O[C@@H]1CN(C)Cc1ccc(C(F)(F)F)cc1,12,-33,-17,nt,nt,nt,nt
COC(=O)[C@@H]1[C@@H](CO)[C@@H]2Cn3c(ccc(-c4ccccc4)c3=O)[C@@H]2N1Cc1cccc(F)c1,?,-12,9,26,-17,-8,-1
Cc1cc(C(=O)Nc2ccc3c(c2)C(=O)N(C)[C@@H]2CC[C@H](CC(=O)NCc4ccc(-c5ccccc5)cc4)O[C@@H]2CO3)no1,103*,nt,-10,?,?,78*,75*
SMILES,T cruzi growth-1,Pf Dd2 inh,C diff HTS,T cruzi growth-2,T cruzi growth-3,3T3 cytotox,3T3 cytotox 2
COc1ccc(S(=O)(=O)Nc2ccc3c(c2)[C@H]2C[C@H](CC(=O)O)O[C@@H](CO)[C@H]2O3)cc1,6,0,2,nt,nt,nt,nt
COc1ccc(CN(C)C[C@H]2OCCCC[C@@H](C)Oc3ccc(NC(=O)Nc4cccc5ccccc45)cc3C(=O)N([C@@H](C)CO)C[C@@H]2C)cc1,?,-90*,-43,97*,101*,41*,103*
C[C@@H]1CN([C@H](C)CO)C(=O)c2cc(NS(=O)(=O)c3ccc(Cl)cc3)ccc2O[C@@H](C)CCCCO[C@H]1CN(C)S(=O)(=O)c1ccccc1,nt,-36,-1,nt,nt,nt,nt
C[C@H](NC(=O)[C@H]1[C@H](CO)[C@H]2Cn3c(cccc3=O)[C@@H]1N2Cc1ccncc1)c1ccccc1,21,4,-4,nt,nt,nt,nt
C/C=C/c1cnc2c(c1)C(=O)N([C@H](C)CO)C[C@H](C)[C@@H](CN(C)Cc1ccc(F)cc1)O2,46,-37,0,nt,nt,nt,nt
C[C@H](CO)N1C[C@H](C)[C@@H](CN(C)C(=O)CN(C)C)Oc2cc(C3=CCCC3)ccc2S1(=O)=O,35,-18,0,nt,nt,nt,nt
COc1ccccc1-c1ccc([C@@H]2[C@@H](CO)N(C(=O)C3CC3)[C@H]2C#N)cc1,105*,3,9,73,8,-21,7
